Measured values from PubChem BioAssay (NCATS).
Values joined by “and” are separate entries in the source; they are usually repeats but may differ in a detail not shown here. Equal entries are not always repeated. Results filed as inconclusive are left out. Active and inactive are the calls of the source. Unless noted, calls follow the shape of the dose curve; as a rule, active = well fitted curve in the direction sought with a large enough effect; inconclusive = small, poorly fitted or top-dose-only effect, or another doubt; inactive = no such curve, though single readings can be large; an effect the other way counts as inactive or inconclusive.

Experiments:
[1] = qHTS Assay for Identification of Small Molecule Agonists for Thrombopoietin (TPO) Signaling Pathway (AID 917); also: % is scaled to controls: 0 for no effect and ±100 for the full control effect
Procedure, shortened: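 Ba/F3 (mouse) + hTPO receptor + GpIIb-promoter luciferase; IL-3 withdrawn overnight; compound + 26 pM TPO (EC50), 24 hrs, 37 C, 5% CO2; Steadylite luminescence, 10 min RT.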

[2] = molecular target: Muscarinic acetylcholine receptor M1 (Rattus norvegicus) (UniProt P08482); test: qHTS Assay for Antagonists of Acetylcholine Muscarinic M1 Receptor: Kinetic Measurement of Intracellular Calcium Response (AID 943); also: nearly all actives have a fitted effect of over 75% in size; also: potency is read from the fitted curve at half-maximal effect
Muscarinic acetylcholine receptor M1 (Rattus norvegicus), sequence (P08482 whole entry, looked up): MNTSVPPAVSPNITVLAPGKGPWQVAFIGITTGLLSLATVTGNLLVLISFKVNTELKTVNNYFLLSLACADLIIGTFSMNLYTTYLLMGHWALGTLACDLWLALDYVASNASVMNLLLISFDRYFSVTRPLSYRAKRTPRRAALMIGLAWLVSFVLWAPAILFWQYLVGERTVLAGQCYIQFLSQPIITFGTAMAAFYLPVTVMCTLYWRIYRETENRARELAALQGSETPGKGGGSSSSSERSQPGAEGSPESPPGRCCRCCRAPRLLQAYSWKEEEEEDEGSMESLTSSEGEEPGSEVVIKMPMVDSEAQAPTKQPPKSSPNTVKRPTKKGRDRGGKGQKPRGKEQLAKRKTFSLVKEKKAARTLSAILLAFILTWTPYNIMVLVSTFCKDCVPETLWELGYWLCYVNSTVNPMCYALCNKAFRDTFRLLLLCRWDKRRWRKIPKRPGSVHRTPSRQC
Procedure, shortened: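 Quantitative HTS in CHO-M1 (rat receptor) cells: 10 min compound exposure ahead of 100 nM carbachol, Fluo-4 fluorescence followed 4 min, value expressed as peak-to-basal ratio.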

[3] = Validation of Assay for Modulators of Lamin A Splicing (AID 1459; active = well fitted curve in the direction sought with a large enough effect in the signal ratio; the % refers to the signal ratio;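 also: cells exposed to compound for two days before reading; 0% is about no effect; ratio rise marks activators and ratio drop marks inhibitors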)
Procedure, shortened: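 Readout: ratio of GFP (500-530 nm) to RFP (575-640 nm) total object intensity by 488 nm laser-scanning cytometry after 48 hrs. Cells were HeLa S3 clones carrying lamin A-EGFP minigene plus DsRed2 viability reporter; vehicle 0.5% DMSO final.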

[4] = molecular target: DNA repair nuclease/redox regulator APEX1 (Homo sapiens) (UniProt P27695); test: qHTS Validation Assay for Inhibitors of the Human Apurinic/apyrimidinic Endonuclease 1 (APE1) (AID 1705;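 also: TAMRA fluorescence gain over two minutes as APE1 cuts a quenched THF abasic duplex; series mostly up to about 57 µM; % is scaled to controls: 0 for no effect and ±100 for the full control effect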)
DNA repair nuclease/redox regulator APEX1 (Homo sapiens), sequence (P27695 whole entry, looked up): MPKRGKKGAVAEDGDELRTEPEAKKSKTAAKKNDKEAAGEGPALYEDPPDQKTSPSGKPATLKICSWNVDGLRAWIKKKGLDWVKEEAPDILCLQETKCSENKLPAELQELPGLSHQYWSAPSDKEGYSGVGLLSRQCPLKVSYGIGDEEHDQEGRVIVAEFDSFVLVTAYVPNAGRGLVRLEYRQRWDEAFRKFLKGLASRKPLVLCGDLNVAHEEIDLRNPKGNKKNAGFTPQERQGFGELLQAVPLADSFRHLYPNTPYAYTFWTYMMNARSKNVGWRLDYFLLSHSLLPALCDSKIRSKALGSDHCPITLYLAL
Procedure, shortened: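 Read-out: TAMRA fluorescence (525 nm ex, 598 nm em) from cleavage of a quenched THF abasic-site duplex, 50 nM final; activity taken as intensity change between third and first of three reads 60 s apart.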

[5] = Counterscreen for APE1 Inhibitors: Fluorescent Dye Displacement Validation Assay (AID 1707);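 also: plate controls were ThO with dsDNA and no compound for no effect and ThO without dsDNA for full effect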
Procedure, shortened: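 Loss of Thiazole Orange fluorescence marks promiscuous DNA binders. The dye (250 nM) is mixed with 50 nM abasic-site dsDNA in pH7.5 Tris buffer containing MgCl2, then compounds are added and emission is read once.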

[6] = molecular target: Endonuclease 4 (Escherichia coli (strain K12)) (UniProt P0A6C1); test: Counterscreen for APE1 Inhibitors: qHTS Validation Assay for Inhibitors of Endonuclease IV (AID 1708); also: % is scaled to controls: 0 for no effect and ±100 for the full control effect
Procedure, shortened: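 Measured as reaction progress, the fluorescence gain between first and third kinetic reads after adding 50 nM TAMRA/BHQ-2 THF duplex to 2 nM enzyme preincubated 15 min with compound; 2 mM MgCl2, pH 7.5.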

[7] = qHTS for differential inhibitors of proliferation of Plasmodium falciparum line 7G8 (AID 1815);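 also: parasite growth measured after three days of incubation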; also: potency is read from the fitted curve at half-maximal effect
[8] = qHTS for differential inhibitors of proliferation of Plasmodium falciparum line HB3 (AID 1886); details: Potency: Plasmodium falciparum HB3 proliferation inhibition;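 also: parasites grown with compound for 72 h before SYBR Green readout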; also: potency is read from the fitted curve at half-maximal effect
[9] = molecular target: Ferritin light chain (Equus caballus) (UniProt P02791); test: qHTS Validation Assay for Identification of Novel General Anesthetics (AID 2323); also: series mostly up to about 77 µM; % is scaled to controls: 0 for no effect and ±100 for the full control effect
Procedure, shortened: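 10 uM horse-spleen apoferritin + 1-AMA (50% saturated, PBS); cpd pin-transferred, 10 min RT. Ex 380/Em 535 nm endpoint. Activity normalized between free 1-AMA and 1-AMA/apoferritin; 4-parameter Hill fit of concentration-response.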

[10] = molecular target: ATP-dependent DNA helicase Q1 (Homo sapiens) (UniProt P46063); test: qHTS Validation Assay for Inhibitors of RecQ-Like Dna Helicase 1 (RECQ1) (AID 2353);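 also: plate controls were DMSO vehicle for no effect and enzyme-free control for full effect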
ATP-dependent DNA helicase Q1 (Homo sapiens), sequence (P46063 whole entry, looked up): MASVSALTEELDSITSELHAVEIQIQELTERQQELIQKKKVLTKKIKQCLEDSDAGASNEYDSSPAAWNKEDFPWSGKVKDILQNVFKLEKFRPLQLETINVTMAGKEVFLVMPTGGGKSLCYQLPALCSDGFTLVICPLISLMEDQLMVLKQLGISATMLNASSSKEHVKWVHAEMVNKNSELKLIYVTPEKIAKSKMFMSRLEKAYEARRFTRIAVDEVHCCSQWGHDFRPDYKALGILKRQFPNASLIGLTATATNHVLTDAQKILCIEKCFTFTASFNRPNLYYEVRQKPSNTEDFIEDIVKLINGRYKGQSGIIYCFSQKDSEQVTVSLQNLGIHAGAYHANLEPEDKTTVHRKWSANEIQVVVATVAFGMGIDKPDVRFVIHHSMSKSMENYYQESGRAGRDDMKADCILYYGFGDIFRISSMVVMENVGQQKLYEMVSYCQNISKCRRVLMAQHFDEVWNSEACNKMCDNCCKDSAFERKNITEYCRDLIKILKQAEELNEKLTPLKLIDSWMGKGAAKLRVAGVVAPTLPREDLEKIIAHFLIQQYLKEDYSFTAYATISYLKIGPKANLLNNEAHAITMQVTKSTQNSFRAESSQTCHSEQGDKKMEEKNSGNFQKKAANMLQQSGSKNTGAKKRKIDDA
Procedure, shortened: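 RECQ1T1 50 nM; forked duplex (20 bp + 30-nt ss tails) 200 nM, ATP 2 mM final; pH 8.0, 2 mM MgCl2, 2.5 ug/ml poly(dI-dC); 15 min compound preincubation; discontinuous kinetic read over 2 h at RT.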

[11] = Validation screen for inhibitors of Lassa infection (AID 463096; calls by dose curve; also: potency is read from the fitted curve at half-maximal effect)
[12] = Validation screen for small molecules that induce DNA re-replication in MCF 10A normal breast cells (AID 463097); also: 0% is about no effect; nearly all actives have a fitted effect of over 60% in size
Procedure, shortened: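 250 MCF 10A cells/well; compound pin-transferred; 48 hr, 37 C, 5% CO2; Hoechst 40 min; imaged 405/500-530 nm. Hits = more high-intensity nuclei.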

[13] = molecular target: M-phase phosphoprotein 8 (Homo sapiens) (UniProt Q99549); test: qHTS Validation Assay for Inhibitors for MPP8 Chromodomain Interactions with Methylated Histone Tails (AID 488949); also: nearly all actives have a fitted effect of over 55% in size; also: potency is read from the fitted curve at half-maximal effect
M-phase phosphoprotein 8 (Homo sapiens), sequence (Q99549 whole entry, looked up): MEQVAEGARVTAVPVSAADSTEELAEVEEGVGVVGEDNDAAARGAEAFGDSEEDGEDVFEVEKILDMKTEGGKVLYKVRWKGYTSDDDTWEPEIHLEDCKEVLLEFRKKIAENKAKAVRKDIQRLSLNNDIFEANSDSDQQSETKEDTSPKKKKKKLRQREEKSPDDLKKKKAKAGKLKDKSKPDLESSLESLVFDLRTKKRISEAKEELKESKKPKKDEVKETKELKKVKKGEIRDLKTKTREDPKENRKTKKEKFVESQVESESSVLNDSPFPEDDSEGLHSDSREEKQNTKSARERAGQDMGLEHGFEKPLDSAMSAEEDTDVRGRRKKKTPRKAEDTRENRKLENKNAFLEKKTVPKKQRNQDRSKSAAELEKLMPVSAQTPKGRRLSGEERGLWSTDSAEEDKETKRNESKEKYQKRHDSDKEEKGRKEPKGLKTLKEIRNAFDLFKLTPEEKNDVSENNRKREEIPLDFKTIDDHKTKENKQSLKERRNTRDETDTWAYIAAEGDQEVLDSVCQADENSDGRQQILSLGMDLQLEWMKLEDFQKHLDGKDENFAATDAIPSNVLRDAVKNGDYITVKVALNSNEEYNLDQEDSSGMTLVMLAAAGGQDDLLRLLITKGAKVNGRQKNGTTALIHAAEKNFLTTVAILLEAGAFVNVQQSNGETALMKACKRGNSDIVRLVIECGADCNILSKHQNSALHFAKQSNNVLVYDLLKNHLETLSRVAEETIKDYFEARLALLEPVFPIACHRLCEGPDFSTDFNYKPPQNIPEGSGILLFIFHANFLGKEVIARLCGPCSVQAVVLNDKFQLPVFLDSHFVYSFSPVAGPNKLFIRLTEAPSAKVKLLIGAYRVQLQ
Procedure, shortened: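 AlphaScreen read-out: streptavidin donor and nickel chelate acceptor beads (final 10 ug/mL), 30 min in the dark at RT. Complex of 50 nM MPP8 and 50 nM b-H3(1-18)K9me3 peptide had been exposed to compounds for 30 min beforehand.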

[14] = molecular target: Transient receptor potential cation channel subfamily V member 1 (Homo sapiens) (UniProt Q8NER1); test: HTS Assay for Compounds that Act as Enhancers of the Vanilloid Receptor 1 (AID 488979); also: 0% is about no effect
Procedure, shortened: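 TRPV1-expressing cells loaded with Fluo-8 calcium dye; compounds added and calcium influx read kinetically for 3 min (agonist phase), then capsaicin at EC20 added and read 2 min more for enhancement. Fluorescence ex 480/em 520 nm.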

[15] = molecular target: Thyrotropin receptor (Homo sapiens) (UniProt P16473); test: qHTS Assay for Antagonists of the Thyroid Stimulating Hormone Receptor (AID 488980); also: series mostly up to about 58 µM; 0% is about no effect
Thyrotropin receptor (Homo sapiens), sequence (P16473 whole entry, looked up): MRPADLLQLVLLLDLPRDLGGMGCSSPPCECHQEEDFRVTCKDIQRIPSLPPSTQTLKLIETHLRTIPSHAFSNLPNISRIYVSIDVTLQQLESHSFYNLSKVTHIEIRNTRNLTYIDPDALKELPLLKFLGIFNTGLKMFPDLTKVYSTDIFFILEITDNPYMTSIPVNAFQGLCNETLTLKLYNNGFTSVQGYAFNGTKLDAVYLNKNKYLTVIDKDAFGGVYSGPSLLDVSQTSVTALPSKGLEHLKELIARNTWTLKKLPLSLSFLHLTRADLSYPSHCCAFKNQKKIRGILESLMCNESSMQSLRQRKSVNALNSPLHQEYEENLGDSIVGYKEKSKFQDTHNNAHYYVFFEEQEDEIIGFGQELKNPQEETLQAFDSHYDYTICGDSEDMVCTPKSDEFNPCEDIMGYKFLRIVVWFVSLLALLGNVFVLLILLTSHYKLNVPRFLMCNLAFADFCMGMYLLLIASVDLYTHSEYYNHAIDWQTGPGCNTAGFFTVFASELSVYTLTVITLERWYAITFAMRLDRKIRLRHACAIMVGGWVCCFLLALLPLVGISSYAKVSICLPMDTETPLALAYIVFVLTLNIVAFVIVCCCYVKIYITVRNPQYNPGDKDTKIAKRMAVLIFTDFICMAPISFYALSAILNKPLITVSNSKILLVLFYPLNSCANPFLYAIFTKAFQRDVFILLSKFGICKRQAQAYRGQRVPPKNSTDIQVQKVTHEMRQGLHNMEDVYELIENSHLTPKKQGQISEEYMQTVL
Procedure, shortened: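 TSHR-HEK293 cells; 70 uM RO 20-1724 PDE inhibitor; compound + EC80 TSH (4 nM final); anti-cAMP cryptate antibody/cAMP-d2 in lysis buffer, 30 min RT; HTRF 665/620 nm read.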

[16] = molecular target: Thyrotropin-releasing hormone receptor (Homo sapiens) (UniProt P34981); test: qHTS for Small Molecule Agonists and Allosteric Enhancers of Human TRH Receptor: Validation Screen for Agonists (AID 493127;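 active = calcium activation more than 3 SD above the typical response in the agonist read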;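 also: intracellular calcium rise by fluo-8 fluorescence before TRH EC20 addition; 0% is about no effect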); details: TRH receptor agonist cell assay; at 2 µM; hits give high values
Thyrotropin-releasing hormone receptor (Homo sapiens), sequence (P34981 whole entry, looked up): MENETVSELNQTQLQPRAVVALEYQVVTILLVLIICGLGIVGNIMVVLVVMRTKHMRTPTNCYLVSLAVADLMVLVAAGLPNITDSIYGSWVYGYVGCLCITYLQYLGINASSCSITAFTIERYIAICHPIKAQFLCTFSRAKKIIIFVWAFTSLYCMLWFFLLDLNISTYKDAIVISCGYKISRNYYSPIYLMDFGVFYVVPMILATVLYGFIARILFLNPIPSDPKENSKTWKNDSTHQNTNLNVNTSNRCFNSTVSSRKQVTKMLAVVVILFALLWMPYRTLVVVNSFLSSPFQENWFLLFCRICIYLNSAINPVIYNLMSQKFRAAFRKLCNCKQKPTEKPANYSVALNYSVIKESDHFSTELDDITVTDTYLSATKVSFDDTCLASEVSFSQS
Procedure, shortened: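 Kinetic fluorescence assay of agonist-induced calcium release: overnight-plated TRHR cells, room-temperature fluo-8 loading, baseline then compound addition with per-second reads.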

[17] = molecular target: Galactokinase (Homo sapiens) (UniProt P51570); test: qHTS Validation Assay for Inhibitors of Human Galactokinase (GALK) (AID 493189); also: 0% is about no effect
Galactokinase (Homo sapiens), sequence (P51570 whole entry, looked up): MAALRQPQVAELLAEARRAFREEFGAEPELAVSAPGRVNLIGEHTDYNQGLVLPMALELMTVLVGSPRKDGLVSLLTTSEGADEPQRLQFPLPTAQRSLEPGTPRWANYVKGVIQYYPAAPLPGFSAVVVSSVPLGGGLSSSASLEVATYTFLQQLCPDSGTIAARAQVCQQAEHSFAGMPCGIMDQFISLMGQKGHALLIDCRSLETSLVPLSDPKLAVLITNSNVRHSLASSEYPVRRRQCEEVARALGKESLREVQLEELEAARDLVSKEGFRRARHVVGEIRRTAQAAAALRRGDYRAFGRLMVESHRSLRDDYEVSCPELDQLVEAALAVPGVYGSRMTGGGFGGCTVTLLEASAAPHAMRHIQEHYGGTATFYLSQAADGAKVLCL
Procedure, shortened: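 Luminescence from leftover ATP (Kinase-Glo Plus, 10 min) served as read-out after a 1 h room-temperature reaction of 5 nM GALK, 100 uM galactose and 35 uM ATP at pH8.0.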

[18] = qHTS for differential inhibitors of proliferation of Plasmodium falciparum line W2 (AID 1883); details: Potency: Plasmodium falciparum W2 proliferation inhibition;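 also: parasites grown with compound for 72 h before lysis and staining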; also: potency is read from the fitted curve at half-maximal effect
[19] = molecular target: Cytochrome P450 3A4 (Homo sapiens) (UniProt P08684); test: qHTS Assay for Activators of Cytochrome P450 3A4 (AID 885); also: nearly all actives have a fitted effect of over 65% in size
Cytochrome P450 3A4 (Homo sapiens), sequence (P08684 whole entry, looked up): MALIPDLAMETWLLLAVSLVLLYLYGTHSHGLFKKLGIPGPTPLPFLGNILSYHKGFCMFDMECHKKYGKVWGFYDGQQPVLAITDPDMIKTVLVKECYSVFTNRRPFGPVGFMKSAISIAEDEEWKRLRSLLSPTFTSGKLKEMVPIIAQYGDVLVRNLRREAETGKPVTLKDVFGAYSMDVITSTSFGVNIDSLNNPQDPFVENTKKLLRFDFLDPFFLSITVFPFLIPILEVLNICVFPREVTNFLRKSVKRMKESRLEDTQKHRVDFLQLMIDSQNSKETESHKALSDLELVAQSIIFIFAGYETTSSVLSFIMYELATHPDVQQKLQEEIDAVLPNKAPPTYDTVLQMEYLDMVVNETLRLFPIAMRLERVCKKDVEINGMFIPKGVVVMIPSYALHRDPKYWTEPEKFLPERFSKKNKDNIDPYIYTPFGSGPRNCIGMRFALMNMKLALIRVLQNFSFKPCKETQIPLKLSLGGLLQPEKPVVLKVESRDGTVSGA
Procedure, shortened: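 Using 20nM recombinant human CYP3A4 in potassium phosphate (200mM), substrate Luciferin-PPXE at 25uM, luminescent luciferin detection followed a 60-min RT NADPH reaction; data scaled to 57 uM ketoconazole.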

[20] = molecular target: Cytochrome P450 2D6 (Homo sapiens) (UniProt P10635); test: qHTS Assay for Inhibitors and Substrates of Cytochrome P450 2D6 (AID 891); also: nearly all actives have a fitted effect of over 60% in size; also: potency is read from the fitted curve at half-maximal effect
Cytochrome P450 2D6 (Homo sapiens), sequence (P10635 whole entry, looked up): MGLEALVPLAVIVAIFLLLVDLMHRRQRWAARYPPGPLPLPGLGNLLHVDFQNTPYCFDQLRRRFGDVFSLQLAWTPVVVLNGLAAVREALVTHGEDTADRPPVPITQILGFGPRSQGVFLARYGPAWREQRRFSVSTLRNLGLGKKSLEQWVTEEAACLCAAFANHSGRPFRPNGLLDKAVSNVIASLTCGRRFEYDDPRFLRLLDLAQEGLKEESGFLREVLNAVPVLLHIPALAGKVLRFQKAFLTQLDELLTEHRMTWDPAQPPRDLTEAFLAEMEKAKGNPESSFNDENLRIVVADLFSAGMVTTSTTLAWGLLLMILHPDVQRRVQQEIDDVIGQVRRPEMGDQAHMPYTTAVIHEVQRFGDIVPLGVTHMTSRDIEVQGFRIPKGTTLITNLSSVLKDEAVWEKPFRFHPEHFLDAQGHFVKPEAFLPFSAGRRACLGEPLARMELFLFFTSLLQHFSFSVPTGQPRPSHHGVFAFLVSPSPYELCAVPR
Procedure, shortened: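 Luminescent read-out of luciferin formed by 5 nM human CYP2D6 demethylating 30 uM Luciferin-ME EGE (Km level) over 60 min at room temperature after NADPH regeneration addition. Data normalized to full inhibition by 1.43 uM quinidine.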

COc1ccc2[nH]cc(CCN(C)C)c2c1
inactive: outcome [1] | Potency [2] | outcome [3] | Potency [4] | Potency [5] | outcome [6] | Potency [7] | Potency [8] | outcome [9] | Potency [10] | Potency [11] | Potency [12] | Potency [13] | outcome [14] | outcome [15] | activation [16] 0.688% | outcome [17]

CN1CCN(c2ccc3ccccc3n2)CC1
inactive: outcome [3] | Potency [4] | Potency [5] | outcome [6] | Potency [8] | outcome [9] | Potency [10] | Potency [12] | Potency [13] | outcome [14] | outcome [15] | activation [16] 1.56% | outcome [17]

C=CCN1CCC2(C)c3cc(O)ccc3CC1C2C (centres undefined)
inactive: outcome [3] | Potency [4] | Potency [5] | outcome [6] | Potency [8] | outcome [9] | Potency [10] | Potency [11] | Potency [12] | Potency [13] | outcome [14] | outcome [15] | activation [16] 1.19% | outcome [17]
active: Potency [7] 7.08 µM | Potency [18] 5.62 µM

CNc1ccc2oc(C[C@H]3O[C@]4(CC[C@H]3C)O[C@H]([C@H](C)C(=O)c3ccc[nH]3)[C@H](C)C[C@H]4C)nc2c1C(=O)O
inactive: Potency [2]

C=CCN1C[C@H](C)N([C@H](c2ccc(C(=O)N(CC)CC)cc2)c2cccc(O)c2)C[C@H]1C
inactive: Potency [19]

Cc1o[nH]c(=O)c1C[C@H](N)C(=O)O
inactive: outcome [1]

C[C@H](N)Cc1c[nH]c2ccc(O)cc12
inactive: outcome [1] | Potency [2]

C=CCN1CC[C@@]23c4c5ccc(O)c4O[C@H]2/C(=N\N=C2/CC[C@@]4(O)[C@H]6Cc7ccc(O)c8c7[C@@]4(CCN6CC=C)[C@@H]2O8)CC[C@]3(O)[C@@H]1C5
inactive: Potency [19]

N[C@H](CP(=O)(O)O)C(=O)O
inactive: Potency [20] | outcome [1] | Potency [2]

C[C@]12N[C@@H](Cc3ccccc31)c1ccccc12
inactive: Potency [19]
active: Potency [20] 79.4 nM and 5.01 µM

CN1C(=O)CCS(=O)(=O)[C@H]1c1ccc(Cl)cc1
inactive: Potency [20] | outcome [1] | Potency [2]

CC(C)(C)c1o[nH]c(=O)c1C[C@H](N)C(=O)O
inactive: Potency [20] | outcome [1] | Potency [2]

CN1CCc2cc(O)cc3c2C1Cc1ccc(O)c(O)c1-3 (centres undefined)
inactive: Potency [4] | Potency [5] | outcome [6] | outcome [9] | Potency [10] | Potency [11] | outcome [14] | outcome [15] | activation [16] 1.44% | outcome [17]
active: Potency [7] 8.91 µM | Potency [18] 6.31 µM | Potency [8] 12.6 µM | Potency [13] 22.4 µM

CN1[C@@H]2CC[C@H]1CC(O[C@@H](c1ccccc1)c1ccc(Cl)cc1)C2 (some centres undefined)
active: Potency [20] 1.26 µM and 1.58 µM | Potency [2] 0.02 µM
inactive: Potency [19]

CCOC(=O)c1ncn2c1[C@H]1CCCN1C(=O)c1cc(OC)ccc1-2
inactive: Potency [20] | outcome [1] | Potency [2]

C[C@@H](Cc1ccc(OCC(=O)O)cc1)NC[C@H](O)c1cccc(Cl)c1
inactive: Potency [19] | outcome [1]

COc1ccc(CNC(=O)/C=C\c2ccc3[nH]cc(CCN(C)C)c3c2)cc1
inactive: Potency [19] | Potency [20] | outcome [1]

C[C@@H]1O[C@@H](O[C@H]2C[C@@H](O)[C@]3(CO)[C@@H]4C(CC[C@]3(O)C2)[C@@]2(O)CC[C@H](C3=CC(=O)OC3)[C@@]2(C)C[C@H]4O)[C@H](O)[C@H](O)[C@H]1O (some centres undefined)
active: Potency [18] 11.2 µM | Potency [11] 0.1 µM
inactive: Potency [4] | Potency [5] | outcome [6] | outcome [9] | Potency [10] | outcome [14] | activation [16] 0.375% | outcome [17]

NC[C@H](CP(=O)(O)O)c1ccc(Cl)cc1
inactive: outcome [1] | Potency [2]

CC1OC(=O)C(C(C)C)NC(=O)C(C(C)C)OC(=O)C(C(C)C)NC(=O)C(C)OC(=O)C(C(C)C)NC(=O)C(C(C)C)OC(=O)C(C(C)C)NC(=O)C(C)OC(=O)C(C(C)C)NC(=O)C(C(C)C)OC(=O)C(C(C)C)NC1=O (centres undefined)
inactive: Potency [19]

N#CC(C#N)=Cc1ccc([N+](=O)[O-])c(O)c1
inactive: Potency [19] | outcome [1] | Potency [2] | Potency [4] | Potency [5] | outcome [6] | Potency [7] | Potency [18] | Potency [8] | outcome [9] | Potency [10] | Potency [11] | Potency [12] | Potency [13] | outcome [14] | outcome [15] | activation [16] -0.188% | outcome [17]
